Experimental data taken from PubChem BioAssay (NCATS).
Results filed as inconclusive are left out. The call rests on the fitted dose curve; in most records, active means well fitted curve in either direction with a large enough effect (not every such curve was filed as active); inconclusive means small, poorly fitted or top-dose-only effect, or another doubt; inactive means flat fitted curve, though single readings scatter.

assay: AP1 Signaling Pathway (AID 357); conditions: ME-180 (cervical carcinoma) AP-1-bla reporter, EGF-induced, beta-lactamase ratio, 5 h; at 17.2 µM (top of the series) unless noted
Outline: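 AP-1-bla ME-180 cells with beta-lactamase reporter under AP-1 response element, stimulated with EC50 EGF; compounds titrated, 5 hours at 37 degrees Celsius. CCF4 read at 460/530 nm ratio; positive and negative modulators judged by AC50.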
On the % scale 0 is the no-effect control and ±100 the full control effect.

Activity change, negative = inhibition, inactive:
COCc1[nH]nc2c1C(c1cccc(OC)c1)C(C#N)=C(N)O2 (stereo not given) -19.1%
O=C(Nc1cccnc1)c1cccnc1 11.7%
CCN(CC)CCN1C(=O)C(=O)/C(=C(/O)c2ccc(F)cc2)C1c1cccnc1 (stereo not given) 12.6%
COc1ccc(OC)c(C2C(C#N)=C(N)Oc3cc(C)n(Cc4ccccn4)c(=O)c32)c1 (stereo not given) 1.88%
Cc1cc(C)n(C(=O)CSc2nc3ccccc3o2)n1 13.4%
Cc1nn(C)cc1/C=N/O 10.9%
COC(=O)/C=c1/s/c(=C(/C#N)C(=O)N2CCOCC2)n(-c2ccccc2)c1=O 8.21%
O=C(CC1SC2=NCCN2C1=O)Nc1ccccc1 (stereo not given) 4.21%
Cc1c(/C(O)=C2/C(=O)C(=O)N(CCN3CCOCC3)C2c2cccnc2)cnn1-c1ccccc1 (stereo not given) -11.6%
CCOC(=O)c1cc(CC)sc1NC(=O)C1CC1 -23.9%
O=c1[nH]c(CN(CCO)CCO)nc2c1C1(CCCCC1)Cc1ccccc1-2 8.29%
CCCC(=O)Nc1sc2c(c1C#N)CCCC2 -16.2%
CSc1nc2sc3c(c2c2nnnn12)CC(C)(C)OC3 -8.22%
CC(=N\O)/C(CN(C)C)=N/O -9.85%
O=C(C1=C(O)C(=O)N(CCCN2CCOCC2)C1c1ccccn1)c1cccs1 (stereo not given) -0.154%
CNC(=O)c1ncnnc1N(C)C(=O)NCc1ccccc1 -4.45%
CCOC(=O)CNC(=O)CNC(=O)c1ccc(OCC(C)C)cc1 -5.66%
CC(C)Cn1cnc2c(c1=O)c1nc3ccccc3nc1n2Cc1ccc2c(c1)OCO2 -7.49%
Cc1cccc(C)c1NC(=O)CSCC(=O)c1ccc(O)c(O)c1 -12.4%
CCOC(=O)C1CCN(C(C)=C2C(=O)c3ccccc3C2=O)CC1 2.67%
N#CC12CCCCC1CC1CCCCC1(C#N)N2Cc1ccccn1 (stereo not given) 3.99%
Cc1nc2sc(C)c(C)c2c(=O)o1 -1.58%
c1coc(-c2nnc3sc(-c4cccs4)nn23)c1 -11.6%
O=C(OCCN1CCOCC1)c1ccc2c(c1)OCCO2 -10%
CCSc1nnc(N(CCC(=O)O)CCC(=O)O)s1 2.21%
O=C(NC1CCS(=O)(=O)C1)N1CCCCC1 (stereo not given) -10.9%
CCCCCOC(=O)Cc1c(C)nc(-c2ccccc2)[nH]c1=O -3.29%
CCN(CC)c1nc(N2CCOCC2)c(C#N)c2c1CN(C)CC2 -1.52%
O=C1OC(Nc2ccc(Br)cn2)c2ccccc21 (stereo not given) 12.2%
COc1cccc(Cn2c(OCC3CCCO3)nc3c2c(=O)n(C)c(=O)n3C)c1 (stereo not given) -4.44%
CCOC(=O)c1[nH]c2ccc(C)cc2c1N -6%
O=c1[nH]nc2n1CCCCC2 13.2%
Cc1cccc(N2C(=O)CC(N3CCN(Cc4ccc(Cl)cc4)CC3)C2=O)c1 (stereo not given) 1.23%
O=C(O)CN(c1ccccc1)C1SC(=O)NC1=O (stereo not given) 3.92%
CCOC(=O)c1[nH]c2ccc(C)cc2c1N=CN(CC)CC 7.82%
CCOC(=O)C(C)Oc1nc(Oc2ccccc2)nc(N(C)C)n1 (stereo not given) -9.94%
Cn1ncc2nc[nH]c(=O)c21 0.993%
N#Cc1c(N)nc(SCC(=O)NCCc2ccccc2)c(C#N)c1-c1cccs1 0.711%
Cn1c(NCc2ccccc2)nc2c1c(=O)n(Cc1ccccc1)c(=O)n2C -27.4%
CC(NC(=O)Nc1ncccn1)(C(F)(F)F)C(F)(F)F 1.93%
